From PubChem BioAssay (NCATS)
Records with an inconclusive call do not appear. Active and inactive are the calls of the source. The call rests on the fitted dose curve; in most records, active means well fitted cell-killing curve with a large enough effect; inconclusive means small, poorly fitted or top-dose-only effect, or effect the other way; inactive means no such curve, though single readings can be large or run the other way.

Assay: Quantitative High-Throughput drug screen in 47 multiple myeloma cell lines against the NCATS MIPE library collection: OCIMY7_PLB cell viability assay (AID 1918987); further: nearly all actives have a fitted effect of over 65% in size
Conditions: OCI-MY7 myeloma viability, CellTiter-Glo ATP, 48 h; series mostly up to 45.8 µM
Source text: PI: Beverly A. Mock Ph.D.
Laboratory of Cancer Biology and Genetics,
Center for Cancer Research, National Cancer Institute,
National Institute of Health, Bethesda, Maryland
Drug resistance and disease progression are common in multiple myeloma (MM) patients, underscoring the need for new therapeutic combinations. […] We hypothesized that effective combinations would reduce MYC expression and enhance p16 activity. […] These preclinical data identify potentially useful drug combinations for evaluation in drug-resistant MM and reveal potential mechanisms of combined drug sensitivity.
Described herein is the primary MIPE qHTS used to cherrypick compounds. Validated compounds were then further tested for potential synergistic activiy.
[1] Peat TJ, Gaikwad SM, Dubois W, Gyabaah-Kessie N, Zhang S, Gorjifard S, Phyo Z, Andres M, Hughitt VK, Simpson RM, Miller MA, Girvin AT, Taylor A, Williams D, D'Antonio N, Zhang Y, Rajagopalan A, Flietner E, Wilson K, Zhang X, Shinn P, Klumpp-Thomas C, McKnight C, Itkin Z, Chen L, Kazandijian D, Zhang J, Michalowski AM, Simmons JK, Keats J, Thomas CJ, Mock BA. Drug combinations identified by high-throughput screening promote cell cycle transition and upregulate Smad pathways in myeloma. Cancer Lett. 2023 Aug 1;568:216284. doi: 10.1016/j.canlet.2023.216284. Epub 2023 Jun 24. PMID: 37356470; PMCID: PMC10408729.
SEQUENCE No. (e.g., 1, 2, 3, etc.); […] (e.g., Cells, Incubation, Reagent, etc.); VALUE and DESCRIPTION.
1; Cells; 5 uL; white, solid bottom 1536-well Greiner assay plate.
2; Compounds; 23 nL; Kalypsis pin tool (Wako USA) equipped with a 1536-well pin head to transfer to the assay plates.
3; Incubation; 48 hours; 37C incubation.
4; Reagent;5uL; CellTiter Glo (Promega).
5; Detector; 425V; Luminescence; Viewlux PerkinElmer.
NOTES (numbers refer to Sequence numbers above)
1. The cell-based screening methods employed in this study were like those previously published. Briefly, the corresponding myeloma cell lines were screened in 1,536-well plates with 500 cells, 5-uL per well for inhibition of cell viability (assessed by measuring ATP levels with CellTiterGlo).
2. NCATS MIPE 4.0 library of approved and investigational drugs were added using the Kalypsis pin tool. Wells treated with DMSO only for 100% viability and media only for 0% viability were used as controls.
3. The assay plates were covered and incubated for 48 hours in a 37C, 5% CO2 incubator with controlled humidity.
4. After 48 hours, CellTilter-GloTM luminescent substrate mix (Promega) reagent was added to the assay plate and plates we incubated for 5 min at room temperature.
5. Signal was measured as median relative luminescence units on a ViewLux (PerkinElmer) multiplate reader.
[1] Heske CM, Davis MI, Baumgart JT, Wilson K, Gormally MV, Chen L, Zhang X, Ceribelli M, Duveau DY, Guha R, Ferrer M, Arnaldez FI, Ji J, Tran HL, Zhang Y, Mendoza A, Helman LJ, Thomas CJ. Matrix Screen Identifies Synergistic Combination of PARP Inhibitors and Nicotinamide Phosphoribosyltransferase (NAMPT) Inhibitors in Ewing Sarcoma. Clin Cancer Res. 2017 Dec 1;23(23):7301-7311. doi: 10.1158/1078-0432.CCR-17-1121. Epub 2017 Sep 12. PMID: 28899971; PMCID: PMC6636827.
Potency means the concentration at half of the fitted maximal effect.

Row | SMILES | Potency
1 | C[C@@H]1C[C@H]2[C@@H]3CCC4=CC(=O)C=C[C@]4(C)[C@@]3(Cl)[C@@H](O)C[C@]2(C)[C@@]1(OC(=O)c1ccco1)C(=O)CCl | 9.35 µM (active)
2 | COc1cc([C@@H]2c3cc4c(cc3[C@H](O)[C@H]3COC(=O)[C@H]23)OCO4)cc(OC)c1OC | inactive
3 | Nc1nc(F)nc2c1ncn2[C@@H]1O[C@H](CO)[C@@H](O)[C@@H]1O | 0.118 µM (active)
4 | Oc1c(Cl)cc(Cl)c2cccnc12 | 10.5 µM (active)
5 | CCCCc1oc2ccc(NS(C)(=O)=O)cc2c1C(=O)c1ccc(OCCCN(CCCC)CCCC)cc1 | 18.7 µM (active)
6 | CN(C)c1ccc(C(=C2C=CC(=[N+](C)C)C=C2)c2ccc(N(C)C)cc2)cc1 | 0.0187 µM (active)
7 | CCCc1cc(C(N)=S)ccn1 | inactive
8 | CC(C)C[C@H](NC(=O)[C@H](CCc1ccccc1)NC(=O)CN1CCOCC1)C(=O)N[C@@H](Cc1ccccc1)C(=O)N[C@@H](CC(C)C)C(=O)[C@@]1(C)CO1 | 0.0118 µM (active)
9 | CC1=NN(c2ccccc2)C(=O)C1 | inactive
10 | CC(C)OC(=O)C(C(=O)OC(C)C)=C1SC=CS1 | inactive
11 | CCCc1nc(C)c2c(=O)[nH]c(-c3cc(S(=O)(=O)N4CCN(CC)CC4)ccc3OCC)nn12 | 5.9 µM (active)
12 | COC(=O)Nc1nc2ccc(Sc3ccccc3)cc2[nH]1 | 0.209 µM (active)
13 | CNC(=O)c1cc(Oc2ccc(NC(=O)Nc3ccc(Cl)c(C(F)(F)F)c3)cc2)ccn1 | 3.32 µM (active)
14 | CNS(=O)(=O)Cc1ccc2[nH]cc(CCN(C)C)c2c1 | inactive
15 | CO[C@@H]1[C@@H](OC(N)=O)[C@@H](O)[C@H](Oc2ccc3c(O)c(NC(=O)c4ccc(O)c(CC=C(C)C)c4)c(=O)oc3c2C)OC1(C)C | 5.9 µM (active)
16 | Cc1nnc(C(=O)NC(C)(C)c2nc(C(=O)NCc3ccc(F)cc3)c(O)c(=O)n2C)o1 | inactive
17 | COC(=O)Nc1nc2ccc(S(=O)c3ccccc3)cc2[nH]1 (stereo not given) | 7.43 µM (active)
18 | CC(=O)CC(c1ccccc1)c1c(O)c2ccccc2oc1=O (stereo not given) | inactive
19 | COc1cc(NCc2ccc3nc(N)nc(N)c3c2C)cc(OC)c1OC | 1.48 µM (active)
20 | CNS(=O)(=O)CCc1ccc2[nH]cc(C3CCN(C)CC3)c2c1 | 0.332 µM (active)

Row | SMILES | Potency
21 | C[C@@H](CN1CC(=O)NC(=O)C1)N1CC(=O)NC(=O)C1 | 2.35 µM (active)
22 | N[C@@H](Cc1ccc(O)c(O)c1)C(=O)O | inactive
23 | COC(=O)Nc1nc2ccc(C(=O)c3ccccc3)cc2[nH]1 | 0.418 µM (active)
24 | CNCC[C@H](Oc1cccc2ccccc12)c1cccs1 | 0.59 µM (active)
25 | CCC(=O)O[C@]1(C(=O)SCF)[C@H](C)C[C@H]2[C@@H]3C[C@H](F)C4=CC(=O)C=C[C@]4(C)[C@@]3(F)[C@@H](O)C[C@@]21C | 5.26 µM (active)
26 | CC1=CC(=O)c2ccccc2C1=O | 33.2 µM (active)
27 | CC(C)(C)NC(=O)[C@H]1CC[C@H]2[C@@H]3CC[C@H]4NC(=O)C=C[C@]4(C)[C@H]3CC[C@]12C | 0.332 µM (active)
28 | O=S(=O)(O)CCS | inactive
29 | S=P(N1CC1)(N1CC1)N1CC1 | 13.2 µM (active)
30 | O=C(NCC1CN(c2ccc(N3CCOCC3=O)cc2)C(=O)O1)c1ccc(Cl)s1 (stereo not given) | inactive
31 | NC(=O)c1cccc(N)c1 | 4.69 µM (active)
32 | CN1CCCC(n2nc(Cc3ccc(Cl)cc3)c3ccccc3c2=O)CC1 (stereo not given) | 1.18 µM (active)
33 | CCc1c2c(nc3ccc(OC(=O)N4CCC(N5CCCCC5)CC4)cc13)-c1cc3c(c(=O)n1C2)COC(=O)[C@]3(O)CC | 0.296 µM (active)
34 | Cc1ccc(S(=O)(=O)N[C@@H](Cc2ccccc2)C(=O)CCl)cc1 | 3.32 µM (active)
35 | Nc1[nH]c(=O)ncc1F | inactive
36 | COc1cc(NS(=O)(=O)c2ccc(N)cc2)nc(OC)n1 | inactive
37 | CC[C@H](C)C(=O)O[C@H]1C[C@@H](C)C=C2C=C[C@H](C)[C@H](CC[C@@H]3C[C@@H](O)CC(=O)O3)[C@H]21 | 4.69 µM (active)
38 | N=C(N)c1ccc(OCCCCCOc2ccc(C(=N)N)cc2)cc1 | 2.35 µM (active)
39 | Cc1oc(=O)oc1CN1CCN(c2cc3c(cc2F)c(=O)c(C(=O)O)c2n3C(C)S2)CC1 (stereo not given) | inactive
40 | Nc1nc(=S)c2[nH]cnc2[nH]1 | 1.32 µM (active)
